In PubChem BioAssay:
Activity calls are given as the source filed them.

assay: PSAC antagonists in infected red cells, primary screen, cell-based, P. falciparum Indochina, OD700, 18 h (AID 1157); details: P. falciparum Indochina infected erythrocytes, osmotic lysis OD700, 18 h; higher = more signal, called active from +8 up or from −8 down

z-score, inactive:
CCOC(=O)C[C@H]1[C@H](OC(=O)Cc2ccc3c(c2)OCO3)[C@@H](NC(=O)c2ccc3ccccc3n2)c2cc(OCCCO)ccc2N1C(=O)c1ccccc1 0.308
COc1ccc([Si](C)(C)[C@@H]2[C@@H](CC(=O)N(CCO)Cc3ccccc3)O[C@]3(C(=O)N(Cc4cccc(N5CCCCC5=O)c4)c4ccccc43)[C@H]2C)cc1 1.14
C=C[C@@H](OC)[C@H](OC(=O)Nc1ccc(OC)cc1)c1ccc(O)c(F)c1 0.475
CCCCCC1=C2CNC(C)(C(=O)OC)C=C2C(C)C1=O (configuration not stated) 0.373
O=C1NC(=O)C2C1C=CC(C(O)c1ccco1)N2Nc1ccc(Cl)cc1Cl (configuration not stated) 1.2
CCC#CCN(Cc1ccccc1Br)[C@H](/C=C/C1CC1)[C@@H](O)Cc1ccccc1 -1.53
COc1ccc([Si](C)(C)[C@@H]2[C@@H](CC(=O)N3Cc4ccccc4C[C@H]3CO)O[C@]3(C(=O)N(Cc4ccc(N5C(=O)c6cccc7cccc5c67)cc4)c4ccccc43)[C@H]2C)cc1 0.694
[N-]=[N+]=Nc1ccccc1C[C@@]1(C(=O)NCCN2CCOCC2)N=C(c2ccc(OCCCO)cc2)O[C@@H]1c1ccccc1N=[N+]=[N-] 2.78
CC1=C2[C@@H](CCc3ccccc3)OB(O)C[C@@H]2[C@@H]2C(=O)N(Cc3ccccc3)C(=O)[C@@H]2C1 0.55
CC1CC/C=C\[C@H]2OC34C=CCN(Cc5ccccc5)C(=O)[C@H]3N(C(CO)C(C)C)C(=O)[C@@H]4C2C(=O)O1 (some centres not stated) 0.304
COc1cccc(C)c1NC(=O)O[C@H]1[C@H](OC(=O)Nc2ccc3c(c2)OCO3)[C@@H](OC(=O)Nc2ccc3c(c2)OCO3)[C@@H](OC)O[C@@H]1CO 0.349
Cc1ccccc1C(O)C1C=CC2C(=O)NC(=O)C2N1Nc1ccccn1 (configuration not stated) 0.68
CCCCC(=C=CC[C@H](O)c1ccc(OCCO)cc1)CCO 0.627
CC(c1ccccc1)C(O)C1C=CC2C(=O)N(C)C(=O)C2N1Nc1ccccc1 (configuration not stated) 0.999
C=CCC(OC(C)=O)[C@@H]1[C@@H](N(Cc2ccc(-c3cccc(C(F)(F)F)c3)o2)C(=O)Cc2ccc(OC)cc2)c2cc(OCCCO)ccc2N1C(=O)c1ccc(-c2ccccc2)cc1 (some centres not stated) 0.0651
Cc1ccc(S[C@]2(C(=O)NC(C)C)CC(=O)N(Cc3cc(C(F)(F)F)cc(C(F)(F)F)c3)[C@@H]2c2ccc(CO)cc2)cc1 0.672
CCOC(=O)C[C@H]1[C@H](OC(=O)c2cc3ccccc3oc2=O)[C@@H](NC(=O)CC(C)C)c2cc(OCCCO)ccc2N1C(=O)c1ccc2ccccc2n1 0.647
COc1ccc(CCNC(=O)[C@@]2(c3ccc([N+](=O)[O-])cc3)CC(=O)N(C3CCCCC3)[C@@H]2c2ccc(CO)cc2)cc1 -0.383
C[C@@H]1NC(=O)[C@@H](Cc2ccccc2)NC(=O)[C@@]23C(=O)N[C@@H](Cc4ccccc4)C2[C@H](C)[C@@]2(C)O[C@H]2C3/C=C/C/C=C\CNC1=O (some centres not stated) 0.159
CCC1=C2CN(Cc3ccccc3)[C@@H](C(=O)Cc3ccccc3)C2C=CCC1 (some centres not stated) -2
N#Cc1ccc(NN2C(C(O)c3ccc(Br)cc3)C=CC3C(=O)N(c4ccccc4)C(=O)C32)cc1 (configuration not stated) -0.348
OCCCC1=CC(c2ccc(CN3CCCC3)cc2)N(Cc2cc3c(cc2Br)OCO3)CC1 (configuration not stated) 0.601
O=C(O)[C@@H]1C[C@@H]2C(=O)N3CCC[C@H]3C(=O)N2[C@@H]1c1ccc(O)cc1 -1.54
CC(C)[Si]1(C(C)C)OCc2cc(-c3ccc(-c4ccc(Cl)c(Cl)c4)o3)nc(-c3ccccc3)c21 0.138
COc1ccc([Si](C)(C)[C@@H]2[C@@H](CCO)O[C@]3(C(=O)N(Cc4ccccc4)c4ccc(N5C(=O)c6cccc7cccc5c67)cc43)[C@H]2C)cc1 1.16
C=C[C@H](C)[C@H](OC(=O)Nc1ccc(SC)cc1)c1ccc(OCCO)cc1 0.184
CCOC(=O)C[C@H]1[C@H](OC(=O)c2cc3ccccc3oc2=O)[C@@H](NC(=O)c2ccc3ccccc3n2)c2cc(OCCCO)ccc2N1C(=O)Cc1ccc(OC)cc1 0.745
